About 79,000 compounds went through this panel and 15% of them were active in at least one assay; those are over-represented in the sample as a whole. Unmarked numbers belong to inactive results. Activity calls are given as the source filed them. No stated cut-off is given here; in the data, active means growth inhibition above about 70%; inactive means the rest.
Experiment: NCI Yeast Anticancer Drug Screen. Data for the bub3 strain (AID 167)
Settings: S. cerevisiae bub3 mutant strain, at 50.0 µM (retest, dose inferred, filed as 5.0), hits give high values
How it was run: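 Steps: expose the mutant yeast strain to compound; grow alongside vehicle-treated cultures; measure growth; express inhibition against the vehicle cultures.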

Structure (SMILES)	growth inhibition
CCCCCCCCCCCCCCCC1=NCCN1C	99% (active)
C=CCNC(=O)c1ccccc1C(=O)O	7%
O=C(Nc1ccc(Cl)cc1Cl)OC(Cn1cncn1)c1ccc(Cl)cc1Cl (configuration not stated)	72% (active)
CC1=C(C)CC2C(=O)C(C(O)CC(C)C)=CC(=O)C2C1 (configuration not stated)	97% (active)
BrCc1ccccc1C[P+](c1ccccc1)(c1ccccc1)c1ccccc1	98% (active)
Cc1cn(C(C#N)=C(C#N)C#N)c2ccccc12	-3%
O=C1OCCCOC(=O)c2cc(ccc2O)OCC#CC#CCOc2ccc(O)c1c2	-6%
O=[N+]([O-])c1cc2ccc(O)cc2c2ccccc12	86% (active)
COc1cc2c(oc(=O)c3cc(C)cc(OC)c32)c2c(C3OC(C)C(O)C(C)(O)C3O)ccc(O)c12 (configuration not stated)	97% (active)
Oc1c(Cl)cc(Cl)c(Cc2c(Cl)cc(Cl)c(O)c2Cl)c1Cl	97% (active)
N#CI1OC(C(F)(F)F)(C(F)(F)F)c2ccccc21	99% (active)
c1ccc2c(c1)[nH]c1c[n+]3c(c[n+]12)[nH]c1ccccc13	50%
CC1Cc2cc(O)c(O)cc2-c2cc(O)c(O)cc2CC1C (configuration not stated)	93% (active)
COc1ccc(C2c3cc4c(cc3OC(C)(O)C2C)OCO4)cc1 (configuration not stated)	96% (active)
Cc1ccc(C2(O)CC(c3ccc([N+](=O)[O-])o3)=NN2C(=O)COc2ccc(Cl)cc2)cc1 (configuration not stated)	10%
CCO[Si](CC)(OCC)OCC	6%
C/C=C(/CCC1NCCC2c3ccccc3NC12)[Si](C)(C)C (configuration not stated)	15%
